From PubChem BioAssay AID488841 (Sanford-Burnham Center for Chemical Genomics, 2010)
Screen size: about 1,400 compounds; about 380 (27%) were called active. Some of the results follow. Values without a mark were called inactive.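 How the source made its calls: active means mean inhibition above 50% across duplicate retests at 10 µM; inactive means the rest.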

Assay: inhibition of NALP1/ASC/caspase-1 reporter signal in yeast, confirmation, NALP1 inhibitor project, S. cerevisiae, luminescence, single concentration (AID 488841);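 further: plate controls were DMSO in galactose medium for no effect and cells in plain SD medium for full effect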
Conditions: S. cerevisiae NALP1/ASC/Caspase-1 reporter, beta-gal luminescence; at 10 µM; active compounds read high

With `CN(Cc1ccccc1)C(=O)c1ccc([N+](=O)[O-])o1` as the compound, how does the inhibition read?
The inhibition was 40.2%.

With `CCOc1ccc(/C=C/C(=O)c2ccccc2)cc1OC` as the compound, how does the inhibition read?
Its inhibition is 53.2% (active).

Which inhibition does the source give for `O=C(Nc1cccnc1)Nc1ccc2c(c1)OCO2` here?
Its inhibition is 32.1%.

With `CCc1ccc(NCc2nc(-c3ccccc3)no2)cc1` as the compound, how does the inhibition read?
The inhibition was 46.7%.

With `O=C(Nc1ccc(F)cc1)c1cccnc1N1CCCCC1` as the compound, how does the inhibition read?
Its inhibition is 34.8%.

Which inhibition does the source give for `Cn1cc(C(=O)NCc2ccc(F)cc2)c(=O)c2cc(S(=O)(=O)N3CCCCC3)ccc21` here?
The inhibition was 32.6%.

With `Cc1ccc(NC(=S)Nc2ccc(Cl)c(Cl)c2)c(OC(F)F)c1` as the compound, how does the inhibition read?
The inhibition was 33.8%.

With `O=C(CCN1C(=O)c2ccccc2C1=O)N1CCN(C2c3ccccc3-c3ccccc32)CC1` as the compound, how does the inhibition read?
The inhibition was 18.4%.

With `CCOC(=O)c1c(C)[nH]c2c1-c1ccccc1C(=O)C2=O` as the compound, how does the inhibition read?
Its inhibition is 25.1%.

For `Clc1ccc(OCCCNCc2ccccc2)c2ccccc12`, which inhibition is on record?
Its inhibition is 49.3%.

Which inhibition does the source give for `CC(CCc1ccccc1)NC(=O)c1cc2sccc2n1C` (stereo unspecified) here?
Its inhibition is 46.2%.

For `CS(=O)(=O)N1N=C(c2ccco2)CC1c1ccc(Cl)cc1` (stereo unspecified), which inhibition is on record?
Its inhibition is 19.9%.

Which inhibition does the source give for `O=C(/C=C/c1ccccn1)c1ccc(Br)cc1O` here?
Its inhibition is 67.5% (active).

For `O=C1CC(c2cccc(Cl)c2)CC(O)=C1C=Nc1cccc(Cl)c1` (stereo unspecified), which inhibition is on record?
Its inhibition is 36.5%.

Which inhibition does the source give for `CCN1c2ccccc2-c2nc3ccccc3n2C1c1cccs1` (stereo unspecified) here?
Its inhibition is 32.9%.

With `CCC(=O)N1CCc2cc(S(=O)(=O)N3CCc4ccccc43)ccc21` as the compound, how does the inhibition read?
Its inhibition is 10.5%.

For `CCOCCCn1c(=NC(C)=O)c(C(=O)OCC)cc2c(=O)n3ccccc3nc21`, which inhibition is on record?
Its inhibition is 23.1%.

Which inhibition does the source give for `O=C(CCN1CCc2ccccc2C(c2ccccc2)C1)c1ccc2c(c1)OCCO2` (stereo unspecified) here?
The inhibition was 30%.

Which inhibition does the source give for `O=C(CC(O)(C(F)(F)F)C(F)(F)F)Nc1ccc(Cl)c(Cl)c1` here?
The inhibition was 98.8% (active).

With `CN(C)c1ccc(N/C=C/C(=O)c2ccccc2)cc1` as the compound, how does the inhibition read?
The inhibition was 35.4%.

Which inhibition does the source give for `CC(C)(C)OC(=O)NCCCCCc1nnc(SCc2ccccc2)o1` here?
Its inhibition is 56.6% (active).

Which inhibition does the source give for `COc1ccccc1NC(=O)CCN1CCN(Cc2ccccc2)CC1` here?
The inhibition was 44.5%.

For `O=S(=O)(/C=C/c1ccccc1)NC1CCCCCCC1`, which inhibition is on record?
The inhibition was 61.6% (active).

With `O=C(c1ccccc1)c1ccc(OCC(O)CNC2CCCc3ccccc32)cc1` (stereo unspecified) as the compound, how does the inhibition read?
The inhibition was 32.6%.

With `Cc1cc(N/N=C/c2ccccc2Cl)nc(NCc2ccccc2)n1` as the compound, how does the inhibition read?
Its inhibition is 43.6%.

Which inhibition does the source give for `Cc1ccc(/C=C/C(=O)NCc2ccc3c(c2)OCO3)o1` here?
The inhibition was 36%.

Which inhibition does the source give for `O=C(/C=C/c1ccccc1)N1CCC(c2ccccc2)C1` (stereo unspecified) here?
The inhibition was 54% (active).

With `COc1ccc(CNCCSc2nnnn2C)cc1OC` as the compound, how does the inhibition read?
Its inhibition is 49%.

Which inhibition does the source give for `COc1cccc(C2c3c(-c4ccccc4O)n[nH]c3C(=O)N2Cc2ccco2)c1` (stereo unspecified) here?
The inhibition was 29.4%.

Which inhibition does the source give for `CCOC(=O)c1sc(NC(=O)Nc2cccc(Cl)c2)cc1C` here?
Its inhibition is 5.75%.

Which inhibition does the source give for `O=C(COC(=O)CCC1CCCCC1)Nc1ccc(OC(F)F)cc1` here?
Its inhibition is 19.5%.

With `CC(C)C(C(=O)O)N1C(=O)/C(=C/c2cccn2C)SC1=S` (stereo unspecified) as the compound, how does the inhibition read?
The inhibition was 42.4%.

With `O=c1sc(Nc2ccccc2)nc2ccsc12` as the compound, how does the inhibition read?
Its inhibition is 78.8% (active).

With `CCc1cccc2c(C(=O)COC(=O)c3ccccc3)c[nH]c12` as the compound, how does the inhibition read?
The inhibition was 40%.

With `Nc1nc(-c2ccc(Oc3ccccc3)cc2)cs1` as the compound, how does the inhibition read?
Its inhibition is 98.5% (active).

With `COc1ccc(/C=C2\COc3ccccc3C2=O)cc1OC` as the compound, how does the inhibition read?
The inhibition was 72.8% (active).

For `Nc1c(Cl)ncnc1N/N=C/c1ccccn1`, which inhibition is on record?
The inhibition was 71.3% (active).

For `O=C1C2C3C=CC(C2C(=O)N1CCCO)C1C2C(=O)N(CCCO)C(=O)C2C31` (stereo unspecified), which inhibition is on record?
The inhibition was 17.4%.

For `O=S(=O)(CC(CN1CCCCC1)N1CCCCC1)c1ccc2ccccc2c1` (stereo unspecified), which inhibition is on record?
Its inhibition is 39.3%.

For `Cc1ccc(OCCCCN2CCCCC2)c(Br)c1`, which inhibition is on record?
The inhibition was 41.6%.

Which inhibition does the source give for `O=C(NCc1ccc(F)cc1)c1cc(-c2ccco2)on1` here?
Its inhibition is 33%.

With `CCOC(=O)N1CCC(=NNS(=O)(=O)c2cccc([N+](=O)[O-])c2)CC1` as the compound, how does the inhibition read?
The inhibition was 24%.

Which inhibition does the source give for `COc1ccc(CN2CCNC(=O)C2CC(=O)N(Cc2nccn2C)C(C)C)c(OC)c1` (stereo unspecified) here?
Its inhibition is 14.8%.

With `Cc1ccc(C(=O)c2no[n+]([O-])c2C(=O)c2ccc(C)cc2)cc1` as the compound, how does the inhibition read?
The inhibition was 58.2% (active).

For `O=C1OC(/C=C/c2ccc(Cl)cc2)=NC/1=C/c1ccco1`, which inhibition is on record?
Its inhibition is 36.4%.

For `CC(C)Oc1ccc(OCCNC2CCCC2)cc1`, which inhibition is on record?
The inhibition was 35.8%.

For `Cc1nc2cc(-c3ccc(Cl)cc3)nn2c(C)c1CCC(=O)NC(C)c1ccc2c(c1)OCCO2` (stereo unspecified), which inhibition is on record?
The inhibition was 21.6%.

With `COc1ccccc1-c1nnc2sc(COc3ccc(Cl)cc3)nn12` as the compound, how does the inhibition read?
Its inhibition is 49.2%.

With `C=CCc1ccc(OCCCOc2ccc(C)cc2OC)c(OC)c1` as the compound, how does the inhibition read?
The inhibition was 30.9%.

For `Cc1ccc(NC(=O)CSC2=Nc3ccccc3C3CC=NN23)c(C)c1` (stereo unspecified), which inhibition is on record?
The inhibition was 41.9%.

With `COc1ccc(CCNCc2ccc(OCc3ccccc3)cc2)cc1` as the compound, how does the inhibition read?
Its inhibition is 78.5% (active).
